Source: PubChem BioAssay
M1 ag parental = counter-screen for M1 agonists: effect in parental CHO-K1 cells; AID 602248, 2012; Fluo-8 calcium fluorescence; scaled to maximal ATP response, vehicle zero; activation, % at 3 µM; hit rate 0.48% among 360,000; in the data active = activation above about 15%;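 also: untransfected CHO-K1 host cells lacking M1 receptor as counterscreen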
M1 ag = human M1 muscarinic receptor agonists, primary screen, Fluo-8 calcium fluorescence, CHO-K1 cells, HTS. Muscarinic acetylcholine receptor M1 (Homo sapiens), P11229. CHO-K1 hM1, agonist mode; 0% DMSO, 100% acetylcholine EC100. activation, % at 3 µM. AID 588814, 2011. hit rate 0.33% among 360,000;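 active = activation above the run's mean compound activation plus 3 SD, cut at about 16% in these data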;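 also: peak over basal fluorescence ratio within a 140 s kinetic read after compound addition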
Target sequence (P11229 whole entry, looked up): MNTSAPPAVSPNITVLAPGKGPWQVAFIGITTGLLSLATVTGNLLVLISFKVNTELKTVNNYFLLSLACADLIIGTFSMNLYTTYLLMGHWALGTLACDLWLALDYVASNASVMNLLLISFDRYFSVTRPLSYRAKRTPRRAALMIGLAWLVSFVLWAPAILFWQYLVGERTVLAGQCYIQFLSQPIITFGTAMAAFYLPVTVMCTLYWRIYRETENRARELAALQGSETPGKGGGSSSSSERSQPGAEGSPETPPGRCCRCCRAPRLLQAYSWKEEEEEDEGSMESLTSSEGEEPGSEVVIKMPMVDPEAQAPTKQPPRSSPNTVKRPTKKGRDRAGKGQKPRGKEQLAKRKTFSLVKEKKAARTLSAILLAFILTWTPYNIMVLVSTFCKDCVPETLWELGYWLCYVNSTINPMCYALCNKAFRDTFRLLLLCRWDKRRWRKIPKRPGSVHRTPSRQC
CHO-K1 Ca antag = M1 antagonist counterscreen hit in parental CHO-K1 cells. ATP-induced calcium, Fluo-8 fluorescence. inhibition, % at 3 µM. hit rate 0.6% among 360,000;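 active = inhibition above a per-plate cutoff, the plate's mean sample inhibition plus 3 SD, cut at about 24% in these data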
CHRM1 antagonist = human M1 muscarinic receptor antagonists, primary screen, CHO-K1 cells, Fluo-8 calcium fluorescence, 1536-well | hit rate 1.3% among 360,000 | inhibition, % at 3 µM | CHO-K1 hM1, ACh EC80 antagonist | Muscarinic acetylcholine receptor M1 (Homo sapiens), P11229;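 active = percent inhibition above its own plate's cutoff, namely the mean of that plate's compound wells plus 3 SD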;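 also: peak over basal fluorescence ratio during 140 s after agonist addition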
M1 PAM = human M1 muscarinic receptor positive allosteric modulators, primary screen, CHO-K1 cells, Fluo-8 calcium fluorescence, 1536-well; Muscarinic acetylcholine receptor M1 (Homo sapiens), P11229; CHO-K1 hM1, ACh EC20; 0% = ACh EC20, 100% = maximal ACh; hit rate 0.088% among 360,000; activation, % at 3 µM; AID 588819, 2011; in the data active = activation above about 19%, passing the limit was not always enough
M1 PAM parental = nonselective calcium activators in parental CHO-K1 cells, primary screen, counter-screen for M1 PAM project, cell-based, Fluo-8 calcium fluorescence, full deck, 1536-well; hit rate 0.02% among 360,000; activation, % at 3 µM; ATP EC20; 0% at ATP EC20, 100% at ATP max; AID 602247, 2012;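 active = activation above the run cutoff, the mean activation of all test compounds plus 3 SD, cut at about 40% in these data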;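 also: peak over basal fluorescence ratio in a 140 s read after ATP addition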
Hits are given with their value; – = inactive; · = no result given. Sampled rows, rich in hits. Any-hit rate of the full collection: about 2.3%.

SMILES	M1 ag parental	M1 ag	CHO-K1 Ca antag	CHRM1 antagonist	M1 PAM	M1 PAM parental
Cc1cccc(/C=N/NC(=O)c2ccc(NC(=O)c3cccc(Cl)c3)cc2)n1	–	–	–	–	–	–
CCC1CCc2sc(C(=O)NCC(c3ccccc3OC)N3CCCC3)cc2C1 (centres undefined)	–	–	–	43.3	–	–
CCN(CC)c1ccc2cc(-c3nc4ccccc4[nH]3)c(=O)oc2c1	79.8	279.3	–	69.1	–	–
CC1(C)CC(=O)C=C(NC2CCCC(O)C2)C1 (centres undefined)	–	–	–	–	–	–
CCCCCOC(=O)C1=C(C)Nc2ncnn2C1c1cccs1 (centres undefined)	–	–	–	27	–	–
Cc1cccnc1NC(=O)CCc1c[nH]c2ccccc12	–	–	24	–	–	–
COc1ccc(C2NC(=O)N(C)C3=C2C(=O)CC(C)(C)C3)cc1OC (centres undefined)	–	–	–	–	–	–
C[C@@H]1CN([C@H](C)CO)C(=O)CCCn2cc(nn2)CO[C@H]1CN(C)S(=O)(=O)c1cccs1	–	–	31.7	–	–	–
C=CCN(c1ccccc1OC)S(=O)(=O)c1cccc(C(=O)NCC(c2ccc(OC)cc2)N2CCCC2)c1 (centres undefined)	–	–	–	34	–	–
C=C(C)CSc1nc2sc3c(c2c(=O)n1-c1ccccc1)CCN(C)C3	–	–	–	36	–	–
CN1CCN(c2ccc(Cl)cc2NS(=O)(=O)c2ccccc2Cl)CC1	–	–	–	36	–	–
O=C(c1ccc(-n2c(SCc3cccc(F)c3)nc3ccccc3c2=O)cc1)N1CCOCC1	–	–	–	–	–	–
CC[C@H](C)[C@H]1CNC(=S)N1CC1CCN(CCC23CC4CC(CC(C4)C2)C3)CC1	–	–	–	90.1	–	–
C[C@@H]1CN([C@H](C)CO)C(=O)c2cc(C#CC3CCCCC3)cnc2O[C@H]1CN(C)Cc1cccnc1	–	–	–	33.8	–	–
CC(=O)c1c(C)[nH]c(C(=O)OCC(=O)Nc2cc(Cl)ccc2[N+](=O)[O-])c1C	–	–	–	25	–	–
Cc1cccn2c(=O)c(/C=C(\C#N)C(=O)NCc3ccco3)c(N3CCCC(C)C3)nc12 (centres undefined)	–	–	–	–	–	–
Cc1cc(NC(=O)CS(=O)(=O)c2cn(Cc3cccc(Cl)c3)c3ccccc23)no1	–	26	–	–	–	–
CCOC(=O)C1=C(CN2CCN(CCC#N)CC2)NC(=O)NC1c1ccc2c(c1)OCO2 (centres undefined)	–	–	–	–	–	–
O=C1NC[C@H](CCCCN2CCN(Cc3ccccc3)C(=O)C2=O)N(CCC2CCCCC2)C1=O	–	·	–	·	·	–
c1nc(NCCN2CCOCC2)c2c3c(sc2n1)CCCCC3	–	–	–	–	–	–
CC1CCCC(C)N1C(=O)CNCc1ccc2c(c1)OCO2 (centres undefined)	–	–	–	–	–	–
O=C(Nc1ccccc1C(F)(F)F)N1CCN(C(c2ccccc2)c2ccccc2)CC1	–	–	–	44.4	–	–
O=C(COC(=O)c1cccnc1Cl)c1ccccc1	–	–	–	–	–	–
CN(c1ccccc1)S(=O)(=O)c1ccc(C(=O)NCc2ccccc2CN2CCCC2)cc1	17	–	–	–	–	–
CCCCn1nnnc1C(c1cccc2ccccc12)N1CCN(C/C=C/c2ccccc2)CC1 (centres undefined)	–	–	–	95	–	–
SMILES	M1 ag parental	M1 ag	CHO-K1 Ca antag	CHRM1 antagonist	M1 PAM	M1 PAM parental
O=C(Nc1ccnn1C1CCN(Cc2cccc(OCCO)c2)CC1)C1CC1	–	–	–	–	–	–
CC(C)N(CC#CCC(O)(c1ccccc1)C1CCCC1)CCO (centres undefined)	–	–	–	86	–	–
COc1cc(-c2n[nH]c(=S)n2/N=C/c2cccn2C)cc(OC)c1OC	22	64	–	39	–	–
N#CCN1C(=O)NC2(CCCc3sccc32)C1=O (centres undefined)	–	–	–	–	–	–
CN(CCC#N)C(=O)COC(=O)c1c2c(nc3ccccc13)/C(=C/c1ccco1)CC2	–	–	–	–	–	–
CCOC(=O)CC1COCCN1Cc1cn(C)nc1-c1ccccc1F (centres undefined)	–	–	–	–	–	–
COc1ccc(CC(=O)NC(=S)Nc2cccc(C)c2)cc1	–	26	–	–	–	–
CCc1nc2cccnc2n1-c1ccc(CC(=O)NC(C)CC)cc1 (centres undefined)	–	–	–	–	–	–
CC1C(=O)N(Cc2cn(CCC3OCCCO3)nn2)CCS(=O)(=O)N1Cc1ccc(-c2ccc(F)cc2)cc1 (centres undefined)	–	–	–	–	–	–
CCOC(=O)C1CCCN(C(=O)CCCn2nnnc2CN2CCC(C)CC2)C1 (centres undefined)	–	22	–	–	–	–
FC(F)Sc1ccc(NC(=S)NCC2CCCCC2)cc1	–	–	–	31	–	–
O=C(Nc1ccc(N2CCOCC2)cc1)C1(c2ccc(Cl)cc2)CCC1	–	16.5	–	–	–	–
O=C(CCN1CCN(Cc2ccccc2)CC1)Nc1ccc(OCc2ccccc2)cc1	–	–	–	24	–	–
OCCN(CC#CC(O)(c1ccccc1)c1ccccc1)CCO	–	–	–	–	–	–
CCOc1cccc(OCCOCCN(C)C)c1	–	–	–	–	–	–
COc1ccc(Cc2c(C3CCCCC3)nc3c(Cl)cc(C(F)(F)F)cn23)c(C)c1	–	·	–	·	·	–
CCCc1cc(Nc2ccccc2OCC)n2ncnc2n1	–	–	28	–	–	–
COc1cccc(-c2cnc(C(O)c3c(C)ccc4ccccc34)[nH]2)c1 (centres undefined)	19.6	–	–	–	–	–
COc1ccc(Cn2cc(CN3CCc4onc(-c5ccccc5OC)c4C3=O)nn2)cc1	–	·	–	·	·	–
CC(C)(C)c1ccc(S(=O)(=O)NC(=O)C2(C)CCN2C(=O)c2cccc3ccccc23)cc1 (centres undefined)	–	–	–	–	–	–
CCCCOc1ccc(CN2CCCCC2)cc1	–	–	–	42.4	–	–
CN1CC(=O)N2[C@H](c3ccc4c(c3)OCO4)c3[nH]c4ccccc4c3C[C@@H]2C1=O	–	–	–	–	–	–
CC(C)(C)S(=O)(=O)/C(C#N)=C/c1cccn1S(=O)(=O)c1ccccc1	–	–	–	–	–	–
O=C(COc1ccccc1)NC(=S)Nc1cccc2cc(O)ccc12	–	18.7	–	–	–	–
O=C(NCc1cccc(F)c1)c1cccc2c1C(=O)c1ccc(N3CCCC3)cc1S2(=O)=O	–	27	–	33	–	–
Cc1ccc(C(=O)CCC(=O)N2CCN(C/C=C/c3ccccc3)CC2)cc1	–	24	–	–	–	–
Cc1c(OC(C)C(=O)NCCCn2ccnc2)ccc2c3c(c(=O)oc12)CCC3 (centres undefined)	–	–	–	–	–	–
